This note sets out measurements from PubChem BioAssay AID504467 (National Center for Advancing Translational Sciences (NCATS), 2011).

Among all 330,000 compounds or so, about 7,700 (2.3%) were called active. About 26% were inconclusive and are not listed. The sample holds actives, similar compounds and a random draw of the others, so the mix is not that of the screen. Calls come from the whole dose curve; as a rule, active = well fitted inhibition curve with a large enough effect; inconclusive = small, poorly fitted or top-dose-only effect, or effect the other way; inactive = flat fitted curve, though single readings scatter.
% is set by controls: 0 for no effect and ±100 for the full control effect; potency is the fitted concentration of half-maximal effect.

A short description of this assay: qHTS screen for small molecules that inhibit ELG1-dependent DNA repair in human embryonic kidney (HEK293T) cells expressing luciferase-tagged ELG1. Note: nearly all actives have a fitted effect of over 55% in size. Particulars: HEK293T ELG1-luciferase reporter, luminescence, 16 h, DNA damage induced by 5-fluorouridine; series mostly up to 46.1 µM; activity change, negative = inhibition: at the top concentration. The gist of the method:
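Luminescence from the luciferase reporter, measured 30 min after ONE-Glo reagent at room temperature, was the read-out. Beforehand, 2,000 cells per well were exposed for 16 hr at 37 °C to 5-fluorouridine together with compound or vehicle.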
On the technique in general: qHTS replaces the single test concentration by a dilution series.
For `CCOC(=O)N1CCN(C(=O)c2cc3c(-c4ccc(Cl)cc4)nn(C)c3s2)CC1`, the “activity change, negative = inhibition” value was -25.1% (inactive). On the same count and under the same terms, in the case of `CCOc1ccc(N(CC)S(=O)(=O)c2cccc3nsnc23)cc1` it was -15.1% (inactive); in that of `CC(=O)c1cccc(OCC(=O)OCC(=O)Nc2cc(S(=O)(=O)N3CCCCC3)ccc2C)c1`, 1.04% (inactive); in that of `OC(COc1ccc(Br)cc1)CN1CCCC1` (configuration not stated), 4.58% (inactive). As for `COc1ccc(C)cc1NC(=O)CN1c2cccc3cccc(c23)S1(=O)=O`, the “activity change, negative = inhibition” value was -27.2% (inactive). The same measure, in the same setting: in the case of `O=C(Nc1ccc(S(=O)(=O)N2CCCCC2)cc1)c1cnccn1` it was -7.35% (inactive); in that of `COc1cccc(CNS(=O)(=O)c2ccc3c(c2)N(C(C)=O)CCS3)c1`, -7.71% (inactive); in that of `COC(=O)c1cc(S(=O)(=O)N2CCN(c3cc(C)ccc3C)CC2)c[nH]1`, -6.27% (inactive). In the case of `CC[C@@H]1CCCCc2ccccc2[C@@H](C(=O)C[C@H](O)CC(C)=O)OC1=O`, the “activity change, negative = inhibition” value is -3.84% (inactive). `COc1ccc(C(CCN(Cc2ccc(OC)c(OC)c2)C(=O)CCl)c2ccccc2)cc1` (configuration not stated): the Potency is 20.6 µM (active). For the molecule `COc1ccc(C(=O)Nc2ccc(S(=O)(=O)Nc3onc(C)c3C)cc2)cc1OC`, the “activity change, negative = inhibition” value was 4.09% (inactive).

Regarding `Cc1ccc(C(=O)NCCNC(=O)c2cnccn2)cc1`, the “activity change, negative = inhibition” value is -0.272% (inactive).

Turning to `O=C(CN1CCN(c2ccccn2)CC1)N1CCc2ccccc21`, the “activity change, negative = inhibition” value was 1.75% (inactive).

Consider `CCc1nc(Nc2ccc3nccnc3c2)c2oc3ccccc3c2n1`, for which the Potency is 2.59 µM (active). Regarding `O=C(Nc1nc(-c2ccc3c(c2)OCO3)cs1)c1ccncc1`, the Potency is 7.08 µM (active). In the case of `COc1ccc(S(=O)(=O)N2CCOCC2)cc1NC(=O)CSc1cc(C)ccc1C`, the “activity change, negative = inhibition” value was -11.9% (inactive). With `CC1Oc2ccccc2N(Cc2cccnc2)C1=O` (configuration not stated), the “activity change, negative = inhibition” value is 3.27% (inactive). On the same count and under the same terms, next, `CC(C)n1cnc2c(NCc3ccccc3)cc(OCC3CCN(C)CC3)cc21`: -16.7% (inactive); `CC(NC(=O)COC(=O)CCC(=O)c1ccc(Cl)cc1)c1ccccc1` (configuration not stated): 2.29% (inactive). Take `COc1ccc(/C=C(/NC(=O)c2ccccc2)C(=O)Nc2cccc(C(=O)O)c2)cc1`: the “activity change, negative = inhibition” value is -13.3% (inactive). On to `O=C(COc1ccc(Br)cc1F)NCC1(N2CCCCC2)CCCCC1`, for which the “activity change, negative = inhibition” value was 7.66% (inactive). In the case of `COc1ccc(C(=O)CC(=O)C(=O)Nc2cc([N+](=O)[O-])ccc2OC)cc1`, the “activity change, negative = inhibition” value was 22.3% (inactive). For the molecule `COC(=O)[C@]1(S(=O)(=O)c2ccccc2)C[C@@H]2ON=C(c3ccc(OC)cc3)[C@@H]2C1`, the “activity change, negative = inhibition” value is 3.37% (inactive).

Regarding `COC(=O)COc1ccc2oc(=O)cc(C)c2c1`, the “activity change, negative = inhibition” value was 5.41% (inactive). Consider `CCN(C(=O)COC(=O)c1c(NC(C)=O)sc(C)c1C)C1CCS(=O)(=O)C1` (configuration not stated), for which the “activity change, negative = inhibition” value is -2.68% (inactive). In the case of `CC1Cc2ccccc2N1S(=O)(=O)c1cccc(C(=O)NCC(c2ccco2)N2CCCC2)c1` (configuration not stated), the “activity change, negative = inhibition” value was 1.24% (inactive). `C=CCn1cc(C(=O)NCc2ccc(Cl)cc2)c(=O)c2cc(S(=O)(=O)N(CC)CC)ccc21`: the Potency was 8.2 µM (active). Consider `COc1ccc(C2(C)ON(c3ccccc3C(F)(F)F)C2=O)cc1` (configuration not stated), for which the “activity change, negative = inhibition” value was -20.7% (inactive).

On to `Cc1cc(C)c(S(=O)(=O)n2cc(C(C)C(N)C(=O)O)c3ccccc32)c(C)c1` (configuration not stated), for which the “activity change, negative = inhibition” value is 5.41% (inactive). With `O=[N+]([O-])c1ccc(O)c(/C=N/Nc2ccccc2[N+](=O)[O-])c1`, the Potency is 18.3 µM (active). Turning to `O=C(NC(=S)Nc1ccccc1N1CCCCC1)c1ccc(F)cc1`, the “activity change, negative = inhibition” value is 3.01% (inactive). Take `O=C(CN(c1ccc2c(c1)OCCO2)S(=O)(=O)c1ccccc1)Nc1ccc2c(c1)OCO2`: the Potency was 9.2 µM (active). Consider `CCn1cc(C(=O)N/N=C(/C)c2ccc(F)cc2)c(=O)c2cc(F)c(N3CCCC3)cc21`, for which the “activity change, negative = inhibition” value was -10.6% (inactive).

With `CC(Oc1ccc(Br)cc1)C(=O)NCC(c1ccco1)N1CCCCC1` (configuration not stated), the “activity change, negative = inhibition” value was -0.374% (inactive). Take `COc1ccc(-c2noc(CCCC(=O)NC3CCCC3)n2)cc1OC`: the “activity change, negative = inhibition” value was -29% (inactive).

On to `COc1ccc(-n2cnnc2SCC(=O)Nc2cccc(S(N)(=O)=O)c2)cc1`, for which the “activity change, negative = inhibition” value was -5.02% (inactive).

As for `COC(=O)[C@@]12CCCN1[C@H](c1ccc(-c3ccc(F)cc3)c(OC)c1)[C@H]1C(=O)N(C)C(=O)[C@H]12`, the “activity change, negative = inhibition” value is -0.867% (inactive). As to `Cc1c(Cl)c([N+](=O)[O-])nn1Cc1ccc(C(=O)N/N=C\c2cc(Cl)ccc2O)o1`, the Potency is 5.17 µM (active). For the molecule `CSc1cccc(NC(=O)CN2C(=O)COc3ccc(S(=O)(=O)N4CCOCC4)cc32)c1`, the “activity change, negative = inhibition” value is 3.54% (inactive). `CCNS(=O)(=O)c1ccc(CCC(=O)N2CCN(c3cc(Cl)ccc3C)CC2)cc1`: the Potency was 11.6 µM (active). As to `O=C(c1cccc(C(=O)N2CCN(c3ccc(F)cc3)CC2)c1)N1CCN(c2ccc(F)cc2)CC1`, the Potency is 18.4 µM (active). For `CN1CCN(CCC(=O)N/N=C/C=C2\N(C)c3ccccc3C2(C)C)CC1`, the “activity change, negative = inhibition” value was 10.6% (inactive).

Consider `O=C(CCc1nc2sc3c(c2c(=O)[nH]1)CCCC3)NCC(=O)Nc1ccccc1Br`, for which the “activity change, negative = inhibition” value was 0.543% (inactive). The same measure, in the same setting: next, `O=C(NN=Cc1ccc(N2CCOCC2)cc1)c1cc2ccccc2cc1O`: 0% (inactive). As to `CSc1ncccc1C(=O)NCC(c1ccco1)N1CCCCC1` (configuration not stated), the “activity change, negative = inhibition” value is 13.9% (inactive). Still for that read-out and setting: next, `O=C(Nc1ccc2nc3n(c(=O)c2c1)CCCCC3)c1ccccc1Cl`: -2.19% (inactive); `CC1=Nn2c(nnc2-c2ccccc2)SC1`: 8.64% (inactive). Regarding `Cc1ccc(N(Cc2ccccc2O)C(=O)c2ccccc2F)cc1`, the “activity change, negative = inhibition” value is -6.48% (inactive). Consider `COc1ccc(-c2ccc(Nc3ccc(S(=O)(=O)N4CCCC4)cc3)nn2)cc1OC`, for which the Potency is 23.1 µM (active). With `COc1ccccc1S(=O)(=O)NCc1ccc(C(=O)N(C)Cc2ccc(F)cc2)cc1`, the “activity change, negative = inhibition” value was -22% (inactive).

In the case of `Cc1cc(C(=O)Nc2c(C)nn(Cc3ccccc3)c2C)on1`, the “activity change, negative = inhibition” value was 3.72% (inactive). On to `Cc1ccc(S(=O)(=O)N2CCC(C)CC2)cc1C(=O)NCc1ccccn1`, for which the “activity change, negative = inhibition” value was -0.498% (inactive).

Regarding `Cc1cccc(C(=O)NCC(=O)OCC(=O)N2CC3(C)CC2CC(C)(C)C3)c1` (configuration not stated), the “activity change, negative = inhibition” value was 6.11% (inactive). With `O=C(N[C@@H]1C/C=C\C[C@@H](CC(=O)N(CCO)Cc2ccccc2)C(=O)N[C@H](Cc2ccccc2)COC1=O)OCC1c2ccccc2-c2ccccc21`, the “activity change, negative = inhibition” value was 6.07% (inactive). For `CCOc1ccc(C(=O)CCC(=O)Nc2ccncc2)cc1`, the “activity change, negative = inhibition” value is -1.92% (inactive). Turning to `Cc1ccc(C(=O)NCC(=O)O)cc1S(=O)(=O)N1CCCCC1`, the “activity change, negative = inhibition” value is 12.5% (inactive). As for `COc1ccc(CCNC(=S)N2CCN(S(=O)(=O)c3ccc(F)cc3)CC2)cc1`, the “activity change, negative = inhibition” value is 15.3% (inactive). Take `CCCN(C(=O)c1nc2nccc(C)n2n1)c1c(N)n(Cc2ccccc2)c(=O)[nH]c1=O`: the “activity change, negative = inhibition” value was 7.75% (inactive).

As for `Cc1cccc(Cn2c(N3CCN(c4ccccc4)CC3)nc3c2c(=O)n(C)c(=O)n3C)c1`, the “activity change, negative = inhibition” value was -5.25% (inactive).

Turning to `COc1ccc(OC)c(/C(C)=N\NC(=O)c2cc3cc(Cl)ccc3n2C)c1`, the Potency is 16.4 µM (active). For the molecule `C#CCOCCOCCOCCNc1nc(N2CCN(C(=O)[C@H](CCC(=O)O)n3cc(CN)nn3)CC2)nc(N2CCN(C(=O)[C@H](CCC(=O)O)n3cc(CN)nn3)CC2)n1`, the “activity change, negative = inhibition” value is 7.9% (inactive). Take `O=S(=O)(NCC1CN(S(=O)(=O)c2ccc3c(c2)OCCO3)C1)c1c(F)cccc1F`: the “activity change, negative = inhibition” value was 19.5% (inactive).
